TDP1 inh: inhibitors of human tyrosyl-DNA phosphodiesterase TDP1. Q9NUW8. recombinant TDP1, AlphaScreen DNA substrate cleavage. Potency, µM (series often up to 130 µM), for the others: top-dose activity change, negative = inhibition, usual class: inhibitors. 0.28% of 350,000 active; further: potency means the concentration at half of the fitted maximal effect; on the % scale 0 is the no-effect control and ±100 the full control effect; nearly all actives have a fitted effect of over 40% in size
Target sequence (Q9NUW8 whole entry, looked up): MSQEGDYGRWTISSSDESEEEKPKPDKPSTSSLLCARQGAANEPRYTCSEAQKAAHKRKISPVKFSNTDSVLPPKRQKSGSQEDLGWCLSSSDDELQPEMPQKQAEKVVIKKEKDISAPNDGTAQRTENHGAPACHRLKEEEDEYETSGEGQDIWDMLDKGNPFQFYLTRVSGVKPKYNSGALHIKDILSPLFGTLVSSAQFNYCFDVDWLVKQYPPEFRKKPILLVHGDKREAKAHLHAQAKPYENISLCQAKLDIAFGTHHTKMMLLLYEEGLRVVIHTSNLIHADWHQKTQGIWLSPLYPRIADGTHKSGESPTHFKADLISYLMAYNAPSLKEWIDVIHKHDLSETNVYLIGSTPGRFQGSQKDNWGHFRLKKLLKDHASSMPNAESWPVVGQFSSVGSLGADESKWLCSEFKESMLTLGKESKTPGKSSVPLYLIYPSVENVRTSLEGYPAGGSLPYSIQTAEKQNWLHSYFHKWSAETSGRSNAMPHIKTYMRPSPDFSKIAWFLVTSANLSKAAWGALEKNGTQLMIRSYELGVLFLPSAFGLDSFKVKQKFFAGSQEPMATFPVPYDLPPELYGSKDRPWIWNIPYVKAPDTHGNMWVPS
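Compounds were preincubated with Tdp1 (1 nM final) for 15 min at room temperature before substrate (15 nM final) started a 5 min reaction; beads (10 ug/ml final) were then added for 10 min before AlphaScreen detection.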
TDP1 cell CPT: DT40-hTDP1 cell growth loss with CPT; Potency, µM (top dose mostly 46.2 µM), for the others: top-dose activity change, negative = growth inhibition, actives largely listed as inhibitors; 12% of 420,000 active; AID 686979; chicken DT40 Tdp1-/-;hTDP1 cells + 20 nM CPT, ATP luminescence, 48 h; further: potency means the concentration at half of the fitted maximal effect; on the % scale 0 is the no-effect control and ±100 the full control effect; nearly all actives have a fitted effect of over 55% in size
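Chicken DT40 Tdp1-/- cells complemented with human TDP1, 400 cells/well, exposed to compounds plus 20 nM camptothecin for at least 48 h at 37 C; viability read as ATP content by CellTiter-Glo luminescence.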
HepG2 viability: kills HepG2 cells in TGF-b inhibitor counter-screen. HepG2 CAGA-GFP viability, ATP luminescence, 18 h. Potency, µM (series often up to 46.1 µM), for inactives: at the top dose activity change, negative = cytotoxicity, usual class: cytotoxic. 0.76% of 410,000 active; further: potency means the concentration at half of the fitted maximal effect
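CellTiter-Glo luminescence gave cytotoxicity after 18 hours at 37 degrees C. The cells were HepG2 CAGA-GFP in 1% FBS DMEM, stimulated with 500 pg/mL TGF-beta after compound addition. %Activity was normalised to no-cell wells (complete cell-killing) and DMSO (no toxicity), and curves were fitted and classified.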
TGFb inhibitor: blocks TGF-b signaling; Potency, µM (top dose mostly 46.1 µM), for the others: top-dose activity, negative = inhibition, usual class: inhibitors; 1.2% of 410,000 active; HepG2 CAGA-GFP TGF-b/SMAD3 reporter, GFP fluorescence, 18 h; TGF-beta stimulated, 500 pg/mL final; further: potency means the concentration at half of the fitted maximal effect; on the % scale 0 is the no-effect control and ±100 the full control effect; nearly all actives have a fitted effect of over 65% in size
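Read-out: total well GFP (ex488/em500-530) summed from mean per-cell fluorescence. Cells: HEPG2 CAGA-GFP, 1% FBS DMEM, 18 h at 37 degrees C with 500 pg/mL final TGF-beta. Unstimulated wells served as the full-inhibition control; stimulated DMSO wells = 0%.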
DT40 TDP1 no CPT: qHTS for Inhibitors of human tyrosyl-DNA phosphodiesterase 1 (TDP1): qHTS in cells in absence of CPT; DT40 Tdp1-/- hTDP1 cells, no CPT, ATP luminescence, 48 h; 15% of 420,000 active; Potency, µM (highest dose often 46.2 µM), for inactives: at the top dose activity change, negative = growth inhibition, actives largely listed as inhibitors; AID 686978, 2013; further: potency means the concentration at half of the fitted maximal effect; on the % scale 0 is the no-effect control and ±100 the full control effect; nearly all actives have a fitted effect of over 55% in size
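Camptothecin absent (DMSO only). Human TDP1-complemented DT40 knockout cells, 400 cells/well, 37 °C for minimum 48 hr; ATP measured via CellTiter-Glo, 30 min dark incubation, luminescence.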
IL1B secr inh: blocks inflammasome-driven IL-1 beta release; 4.7% of 360,000 active; THP-1 LPS/ATP IL-1B secretion, AlphaLISA, 16 h; stronger effect = lower value; activity change, % at 57.5 µM; in the data active means activity change below about -50%; inconclusive means mostly about -30% to -49%; further: on the % scale 0 is the no-effect control and ±100 the full control effect
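Secreted IL-1B measured by AlphaLISA bead assay after 16 h compound exposure of THP-1 cells; compounds (final up to 57.5 uM) added 1 h before LPS (250 ng/mL) and ATP (1.25 mM) stimulation; lower signal means less secretion.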
Active calls of the source: *; ? = inconclusive; nt = no result shown; ! = not active in a repeat; [ ] = dose if it differs, or a comment. Compounds with a hit are over-represented: about 19% of the library has one in this group of screens. Unless noted, the call rests on the fitted dose curve; in most records, active means well fitted curve in the direction sought with a large enough effect; inconclusive means small, poorly fitted or top-dose-only effect, or another doubt; inactive means no such curve, though single readings can be large; an effect the other way counts as inactive or inconclusive.

SMILES	TDP1 inh	TDP1 cell CPT	HepG2 viability	TGFb inhibitor	DT40 TDP1 no CPT	IL1B secr inh
c1ccc(NNc2ccccc2)cc1	17%	nt	nt	nt	nt	nt
N#CC(C#N)=NNc1ccc([N+](=O)[O-])cc1	9%	21µM*	-52%	?	23µM*	-91*
Fc1ccccc1CCNCc1ccccc1	-3%	3%	-2%	4%	-24%	-11
COP(=O)(OC)c1nc(-c2ccccc2)oc1NCc1ccccc1	4%	-12%	-21%	-12%	?	-6
CNCC(O)c1ccc(OC(=O)C(C)(C)C)c(OC(=O)C(C)(C)C)c1 (stereo not drawn)	nt	9µM*!	-32%	-2%	?	?
C[C@]12C=CC(=O)C=C1CCC1C2=CC[C@]2(C)[C@@H](C(=O)CN3CCN(c4cc(N5CCCC5)nc(N5CCCC5)n4)CC3)CC[C@@H]12 (stereo partly drawn)	12%	nt	nt	nt	nt	nt
O=C(N/N=C/c1c(O)n(Cc2ccccc2)c(=O)[nH]c1=O)c1ccccc1O	8%	5%	2%	11%	-27%	32
COc1cc2nc(CN3CC=C(c4ccccc4)CC3)[nH]c(=O)c2cc1OC	nt	?	-31%	?	18µM*	-24
CCC(=O)CCCCC[C@@H]1NC(=O)[C@H]2CCCCN2C(=O)[C@H]([C@@H](C)CC)NC(=O)[C@H](Cc2cn(OC)c3ccccc23)NC1=O	15%	nt	nt	nt	nt	nt
c1coc(CNCCc2c[nH]c3ccccc23)c1	4%	5%	-16%	5%	-23%	-14
c1cc2cc(c1)C[n+]1ccc(c3ccccc31)NCc1ccc(cc1)CNc1cc[n+](c3ccccc13)C2	-7%[56.1 µM]	9.4µM*	nt	nt	6.7µM*	nt
C[C@@H]1O[C@@H](O[C@@H]2C=C3CC[C@@H]4C(CC[C@]5(C)[C@@H](c6ccc(=O)oc6)CC[C@]45O)[C@@]3(C)CC2)[C@H](O)[C@H](O)[C@H]1O (stereo partly drawn)	0%	0.16µM*	-53%	0.28µM*	0.16µM*	-56*
O=S1(=O)N(Cc2ccccc2Cl)CCCN1Cc1ccccc1Cl	-6%	16µM*	-33%	-8%	?	nt
CCN(CC)C(=O)c1ccc(NC(=O)CCn2nc(-c3ccc(C)cc3)c3ccccc3c2=O)cc1	7%	18µM*	-22%	0%	15µM*	nt
NC[C@@H](CC(=O)O)c1ccc(Cl)cc1	-4%[56.1 µM]	12%	nt	nt	-1%	nt
CCOc1ccccc1N(CC(=O)NCCc1ccc(OC)cc1)S(=O)(=O)c1ccc(C)cc1	nt	10µM*	-8%	3%	8.2µM*	-19
Cc1ccc(-n2c(O)c(C=NCCC3=CCCCC3)c(=O)[nH]c2=O)cc1	2%	-1%	4%	-1%	-13%	-7
CCCNC(=O)C(Cc1ccc(C(F)(F)P(=O)(OCC)OCC)cc1)NC(=O)c1ccc(C#N)cc1 (stereo not drawn)	1%	?	-46%	-29%	-29%	-10
O=C(/C=C/c1ccc2c(c1)OCO2)c1c(O)n(CCc2ccccc2)c(=O)[nH]c1=O	4%	?	-7%	4%	?	-5
COc1ccc(NC(=S)N2Cc3ccccc3-n3nncc3C2)c(OC)c1	nt	?	-14%	8%	12µM*	20
C#CCN(C)C(C)Cc1ccccc1 (stereo not drawn)	3%	?	-24%	3%	3.7µM*	-15
Fc1ccccc1CNCCc1c[nH]c2ccccc12	nt	16µM*	-18%	10%	?	-29
Clc1ccc(CNCCc2ccc3c(c2)OCO3)cc1	nt	26%	-26%	-3%	-21%	-84*
C[C@H]1CCCC(=O)CCC/C=C/c2cc(O)cc(O)c2C(=O)O1	1%	-4%	-5%	18%	?	-13
c1cnc2c(c1)ncn2C1CCNCC1	4%	?	1%	6%	-12%	nt
SMILES	TDP1 inh	TDP1 cell CPT	HepG2 viability	TGFb inhibitor	DT40 TDP1 no CPT	IL1B secr inh
CCCCn1nnnc1C(c1ccc(OC)cc1)N1CCC2(CC1)C(=O)NCN2c1ccccc1 (stereo not drawn)	nt	18µM*	-36%	?	?	-13
c1ccc(NC2=Nc3ccccc3CC2)cc1	5%	-29%	0%	-6%	?	27
CCN1C(=O)c2ccccc2Sc2ccc(NC(=O)Nc3ccc(Br)c(C)c3)cc21	5%	?	-2%	?	?	nt
C[C@@H]1CCCCO[C@@H](CN(C)S(=O)(=O)c2ccc(F)cc2)[C@@H](C)CN([C@H](C)CO)C(=O)c2cc(N(C)C)ccc2O1	nt	?	-2%	-3%	21µM*	-17
Cc1cc(/C=C2/C(=O)NC(=O)N(Cc3ccco3)C2=O)c(C)n1-c1ccccc1	3%	1%	28%	19%	-30%	8
Nc1cccc(SC2CC(=O)N(c3ccc(Cl)cc3C(=O)c3ccccc3)C2=O)c1 (stereo not drawn)	nt	?	19%	-2%	21µM*	13
CCCCC/C(=N/O)c1c(C)[nH]c2ccccc12	6%	-27%	0%	-20%	?	-62*
CCOC(=O)C1=C(N)Oc2cc(C)oc(=O)c2C12C(=O)N1c3c(cccc32)C(C)CC1(C)C (stereo not drawn)	-3%	-11%	4%	?	-1%	40
CCCCCn1c(=O)c(C(=O)NCCc2ccccc2)c(O)c2ccccc21	nt	?	0%	-2%	?	80
CCC(=NCc1cc(OC)cc(OC)c1)c1c(O)n(C2CCCCC2)c(=O)[nH]c1=O	4%	?	-21%	?	?	-12
CCOP(=O)(OCC)OCC	0%	2%	3%	2%	-16%	-17
COc1nc2ccccc2c(=O)n1-c1ccc(Cl)cc1	11%	?	0%	-5%	-25%	17
O=C1NCN(c2ccccc2)C12CCN(C(c1cccs1)c1nnnn1C1CCCC1)CC2 (stereo not drawn)	nt	?	-5%	?	?	-12
COc1ccc(CNC(=O)c2sc(=O)n(Cc3ccc(C)cc3)c2C)cc1OC	nt	?	-3%	-7%	16µM*	-25
CCc1ccc2c(c1)Sc1ccccc1CC2N1CCN(C)CC1 (stereo not drawn)	nt	?	-141%	?	18µM*	-65*
COc1ccccc1C(=O)Nc1ccc2nc(SCC(=O)N3CCCc4ccccc43)sc2c1	3%	5.2µM*	-1%	0%	2.9µM*	nt

Compound activity (PubChem)
